In the library only some 21% were active in any assay of this set; here they are far more common.
CHX counter – Cycloheximide Counterscreen for Small Molecule Inhibitors of Shiga Toxin. cell reporter, cycloheximide protein synthesis inhibition counterscreen. max response, %. 300,000 compounds, 12% hits. AID 2314, 2010; in the data active = max response mostly above about 13%, no sharp cut-off; inactive = mostly below about 14%; also: read at 38.3 µM for the half of the compounds with a filed dose; 0% is about no effect
Pf growth 48h – Primary qHTS for delayed death inhibitors of the malarial parasite plastid, 48 hour incubation | P. falciparum luciferase growth in erythrocytes, 48 h | Potency, µM (series often up to 28.7 µM), for inactives: at the top dose activity change, negative = inhibition, most hits filed as inhibitors | 310,000 compounds, 5.9% hits | AID 504832, 2011; also: potency is read from the fitted curve at half-maximal effect; % is scaled to controls: 0 for no effect and ±100 for the full control effect
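Luminescence readout; reporter = integrated firefly luciferase in P. falciparum. RBC culture at 2% hematocrit, 0.1% parasitemia final, 37 C/5% CO2; decreased signal taken as growth inhibition.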
Pf growth 96h – Primary qHTS for delayed death inhibitors of the malarial parasite plastid, 96 hour incubation | P. falciparum luciferase reporter growth, 96 h | Potency, µM (top dose mostly 28.7 µM), without a hit: at the highest dose activity change, negative = inhibition, actives largely listed as inhibitors | 320,000 compounds, 6.9% hits | AID 504834, 2011; also: potency is read from the fitted curve at half-maximal effect; % is scaled to controls: 0 for no effect and ±100 for the full control effect
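Compounds incubated with erythrocytes infected by luciferase-expressing P. falciparum (2% hematocrit, 0.05% parasitemia final) for 96 hours, 37 C in 5% CO2. Growth inhibition scored as decreased luciferase luminescence.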
Shiga toxin inh – A qHTS for Small Molecule Inhibitors of Shiga Toxin; Vero cells, Shiga toxin protein synthesis inhibition reporter; inhibition, % at 38.7 µM; 290,000 compounds, 9.2% hits; in the data active = inhibition mostly above about 28%, no sharp cut-off; inactive = mostly below about 43%; also: 0% is about no effect
Sm TGR inh – qHTS Assay for the Inhibitors of Schistosoma Mansoni Peroxiredoxins; 360,000 compounds, 3% hits; AID 485364, 2010; Potency, µM (series often up to 114 µM), for the others: at the highest dose activity change, negative = inhibition, usual class: inhibitors; Schistosoma mansoni thioredoxin glutathione reductase (TGR), Q962Y6; purified TGR, DTNB reduction, TNB absorbance 405 nm; also: potency is read from the fitted curve at half-maximal effect; % is scaled to controls: 0 for no effect and ±100 for the full control effect; nearly all actives have a fitted effect of over 60% in size
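First, TGR (20 nM dispensed) and NADPH were mixed with compound. Second, a 15 min room-temperature incubation followed. Third, further NADPH and then DTNB were added to start the reaction. Finally, TNB absorbance was monitored kinetically.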
NS1 inh – qHTS Assay for Inhibitors of Influenza NS1 Protein Function | Potency, µM (doses to about 46.1 µM), inactives show at the top dose activity, positive = more growth | 270,000 compounds, 0.4% hits; calls by dose curve; also: potency is read from the fitted curve at half-maximal effect; actives are rising curves; nearly all actives have a fitted effect of over 50% in size
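Read-out: OD600 growth recovery of NS1-expressing budding yeast. Cells grown overnight at 30C in -URA glucose medium, washed, resuspended and diluted 1:100 in 2% galactose assay medium, pH 6.0. Same strain lacking NS1 served as positive control.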
Numbers without * were called inactive; i = inactive; ? = inconclusive; nt = no result shown; + = active, no number. Unless noted, calls follow the shape of the dose curve; as a rule, active = well fitted curve in the direction sought with a large enough effect; inconclusive = small, poorly fitted or top-dose-only effect, or another doubt; inactive = no such curve, though single readings can be large; an effect the other way counts as inactive or inconclusive.

SMILES | CHX counter | Pf growth 48h | Pf growth 96h | Shiga toxin inh | Sm TGR inh | NS1 inh
CC(=O)Nc1ccc(C(=O)N2CCCC2)cc1 | 3 | 44% | 38% | -13 | 9% | 20%
Cc1nnc(N2C(=O)c3cccc4c([N+](=O)[O-])ccc(c34)C2=O)s1 | 1 | -6% | -32% | 41 | 4.5µM* | -26%
CC(C)CN(C(=O)c1ccc(N2CCCC2=O)cc1)c1c(N)n(Cc2ccccc2)c(=O)[nH]c1=O | nt | ? | ? | nt | 40µM* | nt
COc1ccc([C@]23Cc4ccccc4C(O2)C2=C(CC(C)(C)CC2=O)O3)cc1 | 1 | ? | 0.6µM* | i | ? | -9%
CCOc1ccc2nc(NS(=O)(=O)Cc3ccccc3)sc2c1 | 20* | nt | 23% | 10 | -33% | -13%
O=C(N/N=C/c1ccccc1OC(=O)N1CCOCC1)c1cccs1 | 35* | 14% | ? | 47 | -7% | nt
CC(=O)N(C)c1ccc(N=NC2C(=O)N(C(N)=S)N=C2C)cc1 (centres undefined) | 16 | 0% | -5% | 38 | ? | -12%
O=C(Oc1ccccc1)N1CCOCC1 | -3 | -2% | ? | -11 | 6% | 4%
Clc1cccc(SC2CCNCC2)n1 | nt | -1% | 4.3µM* | nt | nt | nt
COc1ccc(/C=C2\SC(=S)N(CCCC(=O)N3CCCCC3CCO)C2=O)cc1 (centres undefined) | -2 | ? | 8.3µM* | 1 | -9% | -34%
O=C(c1ccc(Br)cc1)N1CCCC1 | -3 | 21% | nt | 9 | 7% | -6%
CN(Cc1ccccc1)C(=O)c1[nH]cnc1C(=O)Nc1ccon1 | nt | -7% | ? | nt | -8% | nt
CC(OC(=O)c1ccc2c(=O)n3c(nc2c1)CCCCC3)C(=O)Nc1ccc(F)cc1Cl (centres undefined) | 2 | 12% | 21% | 10 | -1% | 9%
Cc1nn(Cc2c(F)c(F)c(F)c(F)c2F)c(C)c1NC(=O)c1c(-c2ccccc2)nn(-c2ccccc2)c1C | 4 | ? | 31% | -8 | 16% | 2%
COc1cc2c(cc1OC)C1O[C@](c3ccsc3)(C2)Oc2cc(C)n(Cc3ccccc3)c(=O)c21 | -2 | ? | ? | i | ? | 18%
CC(=O)OCc1nc2sc(C)c(C)c2c(=O)[nH]1 | -4 | -19% | ? | 11 | -14% | 1%
COc1cccc(NC(=O)CNC(=O)c2ccc(C)o2)c1 | -2 | 32% | ? | -8 | -1% | 19%
O=C(Nc1ccc(F)cc1F)c1cc2nc(-c3ccco3)cc(C(F)(F)Cl)n2n1 | nt | nt | nt | nt | 50µM* | nt
CCC(=O)Nc1nc(C)c(C(=O)NC2CCCCC2)s1 | -2 | 3.7µM* | ? | 9 | -2% | -11%
Cc1cc2cc3c(cc2nc1SCc1ccc(C(=O)O)cc1)OCCO3 | 5 | 11% | 9.3µM* | -8 | 10% | -2%
CC1CCCC(C)N1C(=O)CNCc1ccc2c(c1)OCO2 (centres undefined) | 0 | 22% | -12% | -4 | 2% | 8%
Cc1cc(/C=C2\NC(=O)NC2=O)c(C)n1-c1cccnc1 | 3 | 26% | 30% | 15 | -23% | 5%
COC(=O)c1sccc1NC(=O)Nc1ccccc1F | -3 | 60% | 9.3µM* | 11 | 0% | -6%
CC(C)(Oc1ccc(Br)cc1)C(=O)Nc1cc(-c2nc3ccccc3[nH]2)ccc1Cl | nt | nt | nt | nt | 8% | nt
O=C(c1ccc(N2CCCC2=O)cc1)N1CCCCCC1 | -5 | 33% | -11% | -9 | 4% | -1%
SMILES | CHX counter | Pf growth 48h | Pf growth 96h | Shiga toxin inh | Sm TGR inh | NS1 inh
O=C(/C=C/c1cccc([N+](=O)[O-])c1)OCC1CCCO1 (centres undefined) | 11* | 0% | 5% | 26* | -1% | 15%
c1ccc2c(c1)oc1c(NCCCN3CCOCC3)ncnc12 | 14 | 13% | -9% | 34 | -3% | -15%
Cc1ccc(C)c(NC(=S)NNC(=O)c2csc3c2CCCC3)c1 | 0 | 6% | nt | -18 | -7% | -6%
Brc1ccc(CSc2nnc(-c3ccccn3)n2Cc2ccco2)cc1 | -3 | ? | 3.7µM* | 11 | 40µM* | -65%
COc1ccc(-n2ccnc(NCc3ccc(Cl)cc3)c2=O)cc1 | nt | nt | nt | nt | -2% | nt
Cc1ccc(CNC(=O)NC2CCCCC2)cc1 | 16* | nt | -19% | 55* | -1% | 0%
CC(C)Cn1cnc2c(c(-c3ccccc3)c(-c3ccccc3)n2Cc2ccco2)c1=N | -4 | nt | 2.1µM* | -6 | 6% | 3%
CC(C)CCNC(=O)CCn1c(=O)c2cccn2c2cccnc21 | nt | nt | nt | nt | -1% | nt
Cc1ccc(C2CC2C(=O)NNC(=S)Nc2ccc(Cl)cc2)cc1 (centres undefined) | 4 | -11% | ? | 12 | -15% | -37%
COc1ccccc1OCC(=O)Nc1ccc(NC(=O)COc2ccccc2OC)cc1 | 6 | ? | -24% | -8 | -3% | 16%
CCCOc1nc2c(c(=O)n(C)c(=O)n2C)n1CC | -3 | 25% | 2.1µM* | 12 | 0% | -17%
CSCC[C@@H](C(=O)Nc1ccc2c(c1)OCCO2)N1Cc2ccccc2C1=O | 27* | nt | ? | 59 | 5% | -4%
CC(C)c1ccc(/C=C2\SC(=S)N(CCC(=O)N3CCCCC3CCO)C2=O)cc1 (centres undefined) | -6 | -13% | 9.3µM* | -11 | -10% | 16%
Cc1ccc(C(=O)CSc2nnc3n2CCCCC3)s1 | nt | 184% | 182% | nt | -9% | nt
CCN1C(=O)/C(=C/N2CC(C)CC(C)C2)SC1=S (centres undefined) | 6 | 58% | -5% | -6 | -1% | 6%
Cc1ccccc1Cn1c(=O)n(Cc2ccco2)c(=O)c2oc3ccccc3c21 | nt | nt | nt | nt | -11% | nt
O=C(CSc1cccs1)Nc1cccc2ccccc12 | 50* | 151% | ? | + | 1% | -4%
CCCCNC(=O)c1ccc2c(=O)n(-c3ccccc3)c(=O)[nH]c2c1 | nt | nt | nt | nt | 7% | nt
CCC(NC(C)C)C(O)c1ccc(O)c(O)c1 (centres undefined) | -2 | ? | ? | 16 | ? | 0%
O=[N+]([O-])c1ccccc1OC/C(=N\O)c1ccccc1 | 15* | 4% | 61% | 41* | -19% | -4%
O=C(c1noc2c1CCc1ccccc1-2)N1CCOCC1 | 36* | 78% | 25% | 43* | 0% | -4%
COc1ccccc1OCC(=O)N(Cc1ccc(N(C)C)cc1)CC1CCCO1 (centres undefined) | nt | nt | nt | nt | 0% | nt
Cc1ccc(S(=O)(=O)N2CC(O)CC2C(=O)OCc2nc3sc(C)c(C)c3c(=O)[nH]2)cc1 (centres undefined) | -4 | 12µM* | 13µM* | -2 | -19% | 19%
